Laboratory results: PubChem BioAssay AID2380 (Sanford-Burnham Center for Chemical Genomics, 2010)
Screen size: about 330,000 compounds; about 960 (0.29%) were called active. This is one part of a sample in which actives are shown more often than they occur. Values without a mark were called inactive.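 The calls were made as follows: active = compounds whose signal lies at least 3.5 SD above the mean of all wells on their plate; inactive = the rest.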

experiment: small molecules increasing insulinoma cell replication – ATP luminescence, uHTS, primary screen (AID 2380); details: MIN6 cells proliferation, ATPlite luminescence, 48 h; at 10 µM; active compounds read high; 100% = growth in 10% serum; cells starved in 0.2% serum;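 also: 0% = DMSO-treated cells in low-serum medium and 100% = 10% serum control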

For COc1cccc(CNC(=O)C2CCCN(c3ncnc4c3nc3n4CCCCC3)C2)c1 (stereo unspecified), the proliferation was 7.08% (active).
For Cc1ccccc1CNC(=O)CCC(=O)N1Cc2ccccc2Oc2ncccc21, the proliferation was 12.5% (active).
With CC(=O)c1cccc(NC(=O)COc2ccc(S(=O)(=O)N3CCOCC3)cc2)c1 the proliferation was 10.6% (active).
For CC(=O)OC(C(=O)NC1CCCCC1)c1ccccc1 (stereo unspecified), the proliferation was 5.32% (active).
In the case of O=S(=O)(NCCOc1cccc2cccnc12)c1ccc(F)cc1, the proliferation is reported as 5.56% (active).
For Cc1ccc(C(=O)Nc2ccc(NC(=O)c3cccs3)cc2)c(C)c1, the proliferation was 0% (active).
With CCn1c(=O)n(CC)c2cc(N3CCCC3)c(NC(=O)c3ccccc3Br)cc21 the proliferation was 13.7% (active).
For CC/C(=N/Nc1ccccc1)c1cnnc(SC)n1, the proliferation was 8.26% (active).
For COC(=O)Nc1sc2nc(C)cc(C)c2c1-n1cccc1, the proliferation was 8.22% (active).
In the case of S=C(Nc1cccc(Cl)c1)Nc1ccc2cn[nH]c2c1, the proliferation is reported as 0% (active).
In the case of COc1ccc(CCC(=O)c2ccc(OC)cc2)cc1, the proliferation is reported as 5.33% (active).
With CC(=O)c1cnc(-c2ccccc2)s1 the proliferation was 8.82% (active).
For O=C1c2ccccc2S(=O)(=O)c2cc(N3CCN(c4ccccn4)CC3)ccc21, the proliferation was 12.1% (active).
For O=C(CSc1nc2ccccc2[nH]1)N/N=C/C=C\c1ccccc1[N+](=O)[O-], the proliferation was 6.1% (active).
In the case of O=C(NNC(=S)NCc1ccccc1)c1ccc(OC(F)F)cc1, the proliferation is reported as 0% (active).
With Fc1ccc(CNCc2ccc(Br)cc2)cc1 the proliferation was 5.1% (active).
For COc1ccccc1OCc1ccc(C(=O)N2CCN(C)CC2)o1, the proliferation was 7.74% (active).
In the case of Cc1ccccc1NC(=S)NNC(=O)c1cccc(Br)c1, the proliferation is reported as 13.8% (active).
With COCCNc1nc(-c2ccccc2)nc2c1oc1ccccc12 the proliferation was 6.28% (active).

Going from O=C(NCCCN1CCCCC1)C1CCCN(c2ncnc3c2nc2n3CCCCC2)C1 (stereo unspecified) to COc1cccc(NC(=O)C2CCCN(c3ncnc4c3nc3n4CCCCC3)C2)c1 (stereo unspecified), the proliferation rises from -1.13% to 5.62%.

Compared with Cc1ccc2c(c1)N(C(=O)CCC(=O)NCc1cccnc1)CCO2, CC1CN(C(=O)CCC(=O)NCc2cccnc2)c2ccccc2O1 (stereo unspecified) is lower in proliferation: 1.08% for the first, -2.56% for the second.

Going from CC(C)Cc1nc(Nc2ccc(S(=O)(=O)N3CCCC3)cc2)c2nnn(Cc3ccccc3)c2n1 to O=C(Nc1ccccc1N1CCCC1)c1ccc2ccccc2c1, the proliferation falls from -0.74% to -2.88%.

First: COC(=O)C(C(=O)Nc1cccc(C)n1)C1CCCCCC1 (stereo unspecified)
Second: O=C(NNC(=O)C(O)c1ccccc1)NC1CCCCC1 (stereo unspecified)
The proliferation of the first is higher: 0% for the first, -1.83% for the second.

First: O=C(C1CCN(C2CCN(Cc3cccc4c3OCO4)CC2)CC1)N1CCOCC1
Second: Cc1cccc(CN2CCC(n3nccc3NC(=O)c3ccccc3C)CC2)n1
The proliferation of the first is higher: 1.29% for the first, 0.34% for the second.

First: CC1CCN(C(=O)CCc2nnc3ccc(NCc4ccco4)nn23)CC1
Second: O=C(c1ccco1)N1CCN(C(=O)c2ccc(COc3ccc(F)cc3)o2)CC1
The proliferation of the first is lower: -1.78% for the first, 6.29% for the second.

First: O=C(COC(=O)c1ccccc1)Nc1cccc(S(=O)(=O)N2CCOCC2)c1
Second: COC(=O)COc1ccc(S(=O)(=O)N2CCOCC2)cc1
The proliferation of the first is higher: 1.39% for the first, -2.03% for the second.

Going from CCN1C(=O)[C@@H]2[C@@H](c3ccc(-c4ccccc4)cc3)N3CCCC[C@@]3(C(=O)OC)[C@@H]2C1=O to CN1C(=O)[C@H]2[C@@H](C3CC3)N3C(=O)CN(Cc4ccccc4)C(=O)[C@@]3(C)[C@H]2C1=O, the proliferation rises from -7.4% to 3.27%.

First: CN(CC(=O)Nc1c(Cl)cccc1Cl)C(=O)CC1OC(=O)c2ccccc21 (stereo unspecified)
Second: Cc1cc(=O)oc2cc(OCC3CC(c4ccccc4Cl)=NO3)ccc12 (stereo unspecified)
The proliferation of the first is higher: -1.95% for the first, -5.28% for the second.

Compared with CC1Cn2c(nnc2-c2cccs2)S1 (stereo unspecified), Cc1ccc(NC(=O)c2cccs2)cc1S(=O)(=O)N(C)C is higher in proliferation: -1.85% for the first, 0.43% for the second.

Going from O=C(NCc1ccc2c(c1)OCO2)c1cc2c(s1)CS(=O)(=O)C2 to CC(NC(=O)c1ccco1)c1ccc2c(c1)OCO2 (stereo unspecified), the proliferation rises from -0.86% to -0.03%.

Compared with CC(=O)CC(CC(=O)NC1CCCCC1)c1ccccc1 (stereo unspecified), CC(C)(C)C1CCC(OC(=O)CCC(=O)Nc2ccccc2)CC1 (stereo unspecified) is lower in proliferation: 0.52% for the first, 0% for the second.

First: Cn1c(=O)c2c(ncn2CC(COCc2ccccc2Cl)OCc2ccccc2Cl)n(C)c1=O (stereo unspecified)
Second: CCOc1ccc(-n2c(SCC(=O)Nc3cc(C(=O)O)ccc3Cl)nc3ccccc3c2=O)cc1
The proliferation of the first is lower: -1.81% for the first, -1.58% for the second.

Going from Nc1[nH]c(=S)nc2nc(-c3ccccc3)c(-c3ccccc3)nc12 to OCc1ccc(-c2ccccc2)c(-c2ccccc2)c1, the proliferation rises from -5.91% to -3.43%.

Going from COC(=O)c1cc(C(=O)NC(C)C2CC3CCC2C3)cc([N+](=O)[O-])c1 (stereo unspecified) to CC(C)c1nnc(NC(=O)COC(=O)/C=C/c2ccc([N+](=O)[O-])cc2)s1, the proliferation rises from 0% to 0.53%.

Compared with O=S(=O)(NCc1ccccn1)c1ccc(F)cc1, O=S(=O)(NCCc1ccc(F)cc1)c1cccc2cccnc12 is higher in proliferation: 0.39% for the first, 3.17% for the second.

Going from Cc1cc(Cl)ccc1NNC(=O)c1snnc1C to Cc1cc(C(=O)NNC(=S)Nc2ccccc2C)cs1, the proliferation rises from -4.18% to 0%.

First: CNc1[nH]ncc1[N+](=O)[O-]
Second: CCn1c(SCC(=O)N/N=C/C=C/c2ccccc2[N+](=O)[O-])nnc1-c1ccccc1
The proliferation of the first is higher: 3.19% for the first, -1.08% for the second.

Compared with CN(C(=O)CSc1nnc(-c2n[nH]c3ccccc23)o1)c1ccccc1, C[C@@H](Nc1nc(-c2ccccc2)nc2c1oc1ccccc12)C(=O)O is lower in proliferation: 0.29% for the first, -1.21% for the second.

Compared with Cc1ccc(OCC(=O)Nc2ccc(NC(=O)c3cccs3)cc2)c(C)c1, COc1ccc(C(=O)CCC(=O)Nc2ccc(Cl)cc2)cc1 is lower in proliferation: 0% for the first, -2.97% for the second.

First: CC(C)(C)N(CC#CCC(O)(c1ccccc1)C1CCCC1)CCO (stereo unspecified)
Second: CC(C)(C)C(=O)c1cnc(Nc2ccccc2)s1
The proliferation of the first is higher: 2.2% for the first, -3.47% for the second.

Compared with COc1ccc(NS(=O)(=O)c2ccc(N3CCOCC3)c(NC(=O)c3ccccc3Br)c2)cc1, Cc1ccc(S(=O)(=O)N2CCN(C(=O)c3ccccc3-c3nc4ccccc4s3)CC2)c(C)c1 is lower in proliferation: 5.36% for the first, -1.73% for the second.

Compared with CCC(C(=O)NC1CCCC1)N(C(=O)Cn1nnc(-c2ccc(C)o2)n1)c1ccc(OC)c(OC)c1 (stereo unspecified), CCOC(=O)N1CCN(C(=O)c2ccc3c(=O)n(CCc4ccc(OC)c(OC)c4)c(=O)[nH]c3c2)CC1 is lower in proliferation: 5.41% for the first, 2.68% for the second.

First: COc1ccc(N(CC(=O)Nc2cc(OC)ccc2OC)S(=O)(=O)c2c(C)noc2C)cc1
Second: COc1ccc(C)cc1Nc1nc(C)nc2c1oc1ccccc12
The proliferation of the first is higher: -0.48% for the first, -4.77% for the second.

Compared with CCCOc1ccc(NC(=O)CC2C(=O)N(C)C(=S)N2Cc2ccc3c(c2)OCO3)cc1 (stereo unspecified), Cc1ccc(OCC(=O)NNC(=S)NCc2ccccc2)cc1 is higher in proliferation: 0% for the first, 1.61% for the second.

Going from CSc1nsc(NC(=O)Nc2ccccc2)n1 to Cc1csc(NC(=S)Nc2cccc(Cl)c2)n1, the proliferation rises from -5.02% to -2.77%.

First: C/C(=N/Nc1ccc(Cl)cc1)c1cnnc(-c2ccccc2)n1
Second: O=C(/C=C/Nc1ccccc1)c1cnc(-c2ccccc2)s1
The proliferation of the first is lower: -3.11% for the first, -1.21% for the second.

Compared with O=C(O)CC(SCC(=O)Nc1ccc(Br)cc1)C(=O)O (stereo unspecified), CCCCC(=O)NCc1ccc(F)cc1 is higher in proliferation: -0.34% for the first, 0% for the second.

Going from CCCCOC(=O)Nc1sc2nc(C)cc(C)c2c1-n1cccc1 to Cc1cc(C)c2c(-n3cccc3)c(NC(=O)OCc3ccccc3)sc2n1, the proliferation falls from 0.21% to -5.05%.

Compared with FC(F)(F)c1cccc(NC(=S)Nc2cccc(Cl)c2)c1, O=C(CN1CCN(c2ccc(F)cc2)CC1)Nc1cccc(C(F)(F)F)c1 is higher in proliferation: -6.83% for the first, -3.27% for the second.

First: CCCCn1c(N)c(N(CC)C(=O)/C=C/c2ccco2)c(=O)[nH]c1=O
Second: CCCCn1c(N)c(N(CCOC)C(=O)c2cccc(S(=O)(=O)N3CCCCC3)c2)c(=O)[nH]c1=O
The proliferation of the first is lower: -1.59% for the first, 1.76% for the second.

Going from CO/N=C/CC(=O)c1ccc(OC)cc1 to COc1ccc(OCC(=O)OCCN(C)C)cc1, the proliferation rises from -1.22% to 0.06%.

Going from c1ccc(C[C@H]2CNCCN2CCC23CC4CC(CC(C4)C2)C3)cc1 to Cc1scc(C(=O)NNC(=S)NCc2ccccc2)c1C, the proliferation rises from -8% to 0%.

Going from O=C(c1ccc2c(c1)N(Cc1ccc(F)cc1)C(=O)c1ccccc1S2(=O)=O)N1CCN(c2ccccn2)CC1 to O=C(c1ccc2c(c1)C(=O)N(c1ccc(Cl)cc1)C2=O)N1CCN(c2ccccn2)CC1, the proliferation rises from -0.68% to 2.75%.

First: Cc1c(C(=O)NCCN(C)C)oc2ccc(S(=O)(=O)N3CCCC3)cc12
Second: O=C(CC1CCCCC1)NCc1ccc(F)cc1
The proliferation of the first is higher: 0% for the first, -3.62% for the second.

Compared with Cc1ccc(-n2c(SCC(=O)N/N=C/C=C/c3ccccc3[N+](=O)[O-])nc3ccccc3c2=O)cc1, COc1ccccc1OCc1ccc(C(=O)NC(C)c2ccccc2)o1 (stereo unspecified) is higher in proliferation: -2.84% for the first, 0.18% for the second.

First: Cn1cc(-c2ccccc2)cc(C#N)c1=O
Second: C=CCn1nc(-c2ccccc2)c2c(C)onc2c1=O
The proliferation of the first is lower: -2.8% for the first, 2.27% for the second.

Going from COc1ccc(Cl)cc1S(=O)(=O)Nc1cccc(C(=O)O)c1 to O=C(NC(=S)Nc1cccc2c(O)cccc12)c1cccc(Br)c1, the proliferation falls from -0.59% to -7.11%.

For CC1(C)O[C@@H]2[C@H](O1)[C@@H](CO)O[C@H]2n1c(N2CCCCC2)nc2c(N)ncnc21, the proliferation was 1.62%.
